From PubChem BioAssay AID1159580 (chemical genetic matrix, 2015)
“And” between values parts separate entries of the source, which are not always exact repeats. Identical values can stand only once. Among all 5,500 compounds or so, about 2,000 (36%) were called active. Another 18% or so got no clear call; they are omitted. Cut-off read from the data, not from the text of the source: active = normalized growth mostly below about 0.91 (no sharp cut-off); inconclusive = no clear call, values can overlap the other calls; inactive = mostly above about 0.92. The list shows a part of the results.

Experiment: chemical genetic growth profiling, strain panel (AID 1159580);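 note: tested at 20 µM; growth read once vehicle control cultures reached saturation at 30 °C; 1 = growth at the plate median or of vehicle wells; lower values mean less growth of the strain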
Conditions: S. cerevisiae deletion strains, growth OD

Measured: normalized growth

COc1ccc(Cl)cc1C(=O)NCCc1ccc(S(=O)(=O)NC(=O)NC2CCCCC2)cc1
inactive: locus YAL013W, strain DEP1, active compounds read low 0.982 | locus YAL021C, strain ccr4, active compounds read low 1.01 | locus YAL026C, strain drs2, active compounds read low 1 | locus YAL030W, strain snc1, active compounds read low 1 | locus YAL040C, strain CLN3, active compounds read low 0.984 | locus YBL061C, strain skt5, active compounds read low 1 | locus YBR009C, strain hhf1, active compounds read low 0.993 | locus YBR021W, strain FUR4, active compounds read low 1.03 | locus YBR023C, strain chs3, active compounds read low 1 | locus YBR171W, strain sec66, active compounds read low 1.01 | locus YBR229C, strain ROT2, active compounds read low 0.956 | locus YBR231C, strain swc5, active compounds read low 0.997 | locus YBR279W, strain paf1, active compounds read low 1.01 | locus YCL011C, strain gbp2, active compounds read low 1.01 | locus YCL016C, strain dcc1, active compounds read low 0.992 | locus YCL029C, strain bik1, active compounds read low 0.99 | locus YCL061C, strain MRC1 (second series), active compounds read low 1 | locus YCL061C, strain MRC1, active compounds read low 1 | locus YCL069W, strain vba3, active compounds read low 1 | locus YCR088W, strain abp1, active compounds read low 1.01 | locus YDL005C, strain med2, active compounds read low 1.01 | locus YDL035C, strain GPR1, active compounds read low 0.973 | locus YDL040C, strain nat1, active compounds read low 1 | locus YDL074C, strain BRE1, active compounds read low 0.909 | locus YDL101C, strain DUN1, active compounds read low 0.978 | locus YDL134C, strain PPH21, active compounds read low 0.976 | locus YDL185W, strain tfp1, active compounds read low 0.959 | locus YDL192W, strain arf1, active compounds read low 0.997 | locus YDR001C, strain nth1, active compounds read low 1 | locus YDR069C, strain doa4, active compounds read low 1.01 | locus YDR101C, strain arx1, active compounds read low 1.01 | locus YDR137W, strain rgp1, active compounds read low 0.973 | locus YDR150W, strain NUM1, active compounds read low 0.971 | locus YDR159W, strain sac3, active compounds read low 1.01 | locus YDR162C, strain NBP2, active compounds read low 0.903 | locus YDR195W, strain ref2 0.927 | locus YDR297W, strain sur2, active compounds read low 1 | locus YDR318W, strain mcm21, active compounds read low 1.02 | locus YDR334W, strain swr1, active compounds read low 0.993 | locus YDR335W, strain msn5, active compounds read low 1.01 | locus YDR363W, strain ESC2, active compounds read low 0.968 | locus YDR388W, active compounds read low 0.995 | locus YDR392W, strain spt3, active compounds read low 0.918 | locus YDR502C, strain sam2, active compounds read low 0.989 | locus YEL003W, strain gim4, active compounds read low 0.997 | locus YEL037C, strain rad23, active compounds read low 1 | locus YEL061C, strain CIN8 (second series), active compounds read low 0.996 | locus YEL061C, strain CIN8, active compounds read low 0.984 | locus YER002W, strain NOP16, active compounds read low 1.02 | locus YER015W, strain faa2, active compounds read low 1 | locus YER016W, strain bim1, active compounds read low 1 | locus YER110C, active compounds read low 0.999 | locus YER111C, strain swi4, active compounds read low 1 | locus YER155C, strain BEM2 (second series), active compounds read low 0.996 | locus YER155C, strain BEM2, active compounds read low 0.994 | locus YER167W, strain BCK2, active compounds read low 1.01 | locus YFR010W, strain ubp6, active compounds read low 1.01 | locus YGL078C, strain dbp3, active compounds read low 0.979 | locus YGL086W, strain mad1, active compounds read low 1.02 | locus YGL167C, strain pmr1, active compounds read low 1 | locus YGL173C, strain kem1, active compounds read low 1 | locus YGL227W, strain vid30, active compounds read low 0.998 | locus YGL240W, strain doc1, active compounds read low 0.994 | locus YGL248W, strain PDE1, active compounds read low 0.973 | locus YGL253W, strain hxk2, active compounds read low 1 | locus YGR078C, strain PAC10, active compounds read low 0.958 | locus YGR135W, strain pre9, active compounds read low 0.979 | locus YGR229C, strain SMI1, active compounds read low 0.954 and 0.937 | locus YGR252W, strain gcn5, active compounds read low 1.12 | locus YHR013C, strain ard1, active compounds read low 0.969 | locus YHR027C, strain rpn1, active compounds read low 1.01 | locus YHR030C, strain SLT2, active compounds read low 1 and 0.996 | locus YHR079C, strain IRE1 (second series), active compounds read low 1.01 | locus YHR079C, strain IRE1, active compounds read low 0.993 | locus YHR094C, strain hxt1, active compounds read low 0.996 | locus YHR129C, strain ARP1, active compounds read low 0.993 | locus YHR142W, strain chs7, active compounds read low 1.01 | locus YHR200W, strain rpn10, active compounds read low 1.01 | locus YIL066C, strain RNR3, active compounds read low 0.962 | locus YIL073C, strain SPO22, active compounds read low 1.06 | locus YIL125W, strain kgd1, active compounds read low 0.998 | locus YIR030C, strain dcg1, active compounds read low 1.01 | locus YJL092W, strain hpr5, active compounds read low 1 | locus YJL095W, strain BCK1 (second series), active compounds read low 0.997 | locus YJL095W, strain BCK1, active compounds read low 0.963 and 0.978 | locus YJL115W, strain asf1, active compounds read low 1 | locus YJL129C, strain trk1, active compounds read low 0.994 | locus YJL134W, strain LCB3, active compounds read low 0.993 | locus YJL154C, strain vps35, active compounds read low 0.996 | locus YJL164C, strain tpk1, active compounds read low 0.995 | locus YJL166W, strain qcr8, active compounds read low 1.01 | locus YJL168C, strain set2, active compounds read low 0.998 | locus YJL187C, strain SWE1 (second series), active compounds read low 0.943 | locus YJL187C, strain SWE1, active compounds read low 1.01 | locus YJR043C, strain POL32, active compounds read low 1.03 | locus YJR066W, strain TOR1, active compounds read low 0.934
